This is one part of the list. Unmarked numbers belong to inactive results. Active and inactive are the calls of the source. Rule as the data show it: active = activation above about 18%; inactive = the rest.
Assay: OPRM1-OPRD1 heterodimerization promoters, counter-screen for HTR5A agonist project, cell-based, luminescence (AID 504913)
Details: U2OS counter-screen cells, complementation luminescence, 3 h; at 9.3 µM; hits give high values

With `CC(=O)COc1ccc2c(-c3ccccc3)cc(=O)oc2c1` the activation was 63.2% (active).
For `CC(NC(=O)c1cc(-c2ccccc2)on1)c1ccccc1` (stereo not given), the activation was 40.1% (active).
For `Cc1ccc(CCC(=O)Nc2ncc(Cc3cc(Cl)ccc3Cl)s2)o1`, the activation was 32.2% (active).

Compared with `CC(=O)c1c(C)[nH]c(C(=O)OCC(=O)Nc2c(C)cccc2C)c1C`, `Cc1c(C(=O)OCC(=O)N(CCC#N)c2ccccc2)oc2c1ccc1ccccc12` is lower in activation: 1.59% for the first, 1.04% for the second.

First: CC(=O)N1CCN(c2ccccc2NC(=S)NC(=O)c2cc3ccccc3o2)CC1
Second: CN(c1ccccc1)S(=O)(=O)c1cc(C(=O)N2CCN(c3ncccn3)CC2)ccc1Cl
The activation of the first is higher: 0.56% for the first, -0.79% for the second.

First: COC(=O)c1cc(S(=O)(=O)N2CCN(c3cc(C)ccc3C)CC2)c[nH]1
Second: COc1ccc(S(=O)(=O)N2CCN(CC(=O)N3c4ccccc4CC3C)CC2)cc1OC (stereo not given)
The activation of the first is lower: 0.96% for the first, 4.47% for the second.

Going from `c1cc(-c2nn[nH]n2)ccc1CN1CCCCC1` to `CCN(CC(=O)Nc1cccc(S(=O)(=O)N2CCCCC2)c1)Cc1ccccc1`, the activation rises from 0.2% to 4.65%.

Going from `CCCN(CCc1ccccc1)C1CCc2c(O)cccc2C1` (stereo not given) to `CCC(C)NC(=O)CCCc1ccccc1` (stereo not given), the activation falls from 11.3% to 1.02%.

Going from `CC1CCN(S(=O)(=O)c2nnc(NC(=O)COc3ccccc3F)s2)CC1` to `COc1ccccc1S(=O)(=O)NCc1ccc(C(=O)N(C)Cc2ccc(F)cc2)cc1`, the activation falls from 3.72% to 3.43%.

Compared with `Cc1cccc2sc(N(CCCN(C)C)C(=O)CCS(=O)(=O)c3ccccc3)nc12`, `O=C(CC1Nc2ccccc2NC1=O)Nc1ccccc1` (stereo not given) is higher in activation: 0.46% for the first, 2.23% for the second.

Going from `CNC(=S)N/N=C/c1ccc(OCc2ccccc2)c(Br)c1` to `COc1ccc(C(=O)O/N=C(\N)Cc2ccc(Cl)cc2Cl)cc1OC`, the activation rises from -1.02% to 9.9%.

Going from `O=C(CC(O)(C(F)(F)F)C(F)(F)F)Nc1ccc(Cl)c(Cl)c1` to `O=C(Nc1ccc(C(=O)N2CCOCC2)cc1)Nc1cccc(C(F)(F)F)c1`, the activation rises from -1.36% to 0.41%.

Going from `CNc1nnc(-c2ccco2)s1` to `COc1ccc(-c2ocnc2C(=O)Nc2ccc3c(c2)CCC3)cc1`, the activation falls from 4.29% to -2.69%.

Going from `COc1cc2c(-c3ccc4c(c3)OCO4)c(-c3ccsc3)oc(=O)c2cc1OC` to `O=C(OC12CC3CC(CC(C3)C1)C2)c1ccc(NCc2cc(O)ccc2O)cc1`, the activation rises from -2.61% to 8.31%.

Source: PubChem BioAssay AID504913 (The Scripps Research Institute Molecular Screening Center, 2011)
